Several values for one entry are separate records, joined by “and”; a condition that tells them apart may be missing. Equal entries are not always repeated. Screen size: about 310,000 compounds; about 1,200 (0.39%) were called active. How the calls were made is not given here. The list is a sample of the results. Results with a measured potency or affinity are listed apart.
Target: Large T antigen (Simian virus 40) (UniProt P03070)
Assay: TAg ATPase/helicase activity blockers – biochemical (AID 1903)
Settings: SV40 large T antigen ATPase/helicase inhibition assay; at 20 µM; hits give high values

Chain of Large T antigen (Simian virus 40) (P03070 whole entry, looked up): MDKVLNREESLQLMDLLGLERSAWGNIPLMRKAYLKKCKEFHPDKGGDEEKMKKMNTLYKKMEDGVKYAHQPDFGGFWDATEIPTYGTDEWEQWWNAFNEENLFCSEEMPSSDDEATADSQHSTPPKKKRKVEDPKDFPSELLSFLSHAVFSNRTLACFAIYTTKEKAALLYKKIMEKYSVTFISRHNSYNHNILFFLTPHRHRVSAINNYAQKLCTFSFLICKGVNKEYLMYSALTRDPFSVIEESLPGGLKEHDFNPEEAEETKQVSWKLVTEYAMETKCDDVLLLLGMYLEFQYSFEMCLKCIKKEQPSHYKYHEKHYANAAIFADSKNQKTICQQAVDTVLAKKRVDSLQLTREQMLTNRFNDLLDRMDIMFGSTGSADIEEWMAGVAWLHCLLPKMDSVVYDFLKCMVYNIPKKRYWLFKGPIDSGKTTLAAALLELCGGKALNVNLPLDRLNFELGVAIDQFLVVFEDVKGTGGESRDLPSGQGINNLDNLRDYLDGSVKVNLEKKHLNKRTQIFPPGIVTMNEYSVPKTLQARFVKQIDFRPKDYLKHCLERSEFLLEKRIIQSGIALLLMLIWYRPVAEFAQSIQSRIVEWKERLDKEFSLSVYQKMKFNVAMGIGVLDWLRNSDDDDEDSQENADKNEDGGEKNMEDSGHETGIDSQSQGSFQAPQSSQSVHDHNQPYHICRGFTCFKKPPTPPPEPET

inhibition, inactive:
CN(CC(=O)Nc1ccc(Cl)c(C(F)(F)F)c1)C(=O)C1CCC1 17.7%
Cc1ccc(N=Cc2sccc2C)cc1C 3.36%
Cc1ccsc1/C=N/N=C/c1sccc1C -8.78%
Cn1c(N)c(S(=O)(=O)N2CCCC2)c(=O)n(C)c1=O 8.94%
CCOc1ccccc1NC(=O)C1CCN(c2ccc(S(=O)(=O)N3CCCC3)cc2)CC1 5.71%
NC(=O)c1cc2cc(Br)ccc2oc1=NCc1ccccc1 -0.91%
CC(=NCc1ccccc1)C1=C(O)COC1=O 5.76%
O=C(CCSc1ccc(Cl)cc1)N1CCN(c2ncccn2)CC1 0.35%
CCn1cc(CN2CCC(C(=O)Nc3ccc(Oc4ccccc4F)cc3)CC2)c(C)n1 10.4%
COc1ccc2c(COC(=O)CCS(=O)(=O)c3ccc(C)cc3)cc(=O)oc2c1 6.52%
CCCC(=O)Oc1ccc2c(C)cc(=O)oc2c1 18.6%
COc1cc(C(C)=O)ccc1OCC(O)CN1CCN(c2c(C)cccc2C)CC1 (configuration not stated) -5.73%
OCCOc1ccc(C2=NCCO2)cc1 -2.82%
CCN1CCN(CC(=O)Nc2ccc3c(c2)OCO3)C(=O)C1=O 3.32%
CCN(CC)c1ccc(Nc2cc3n(c(=O)n2)CCc2cc(OC)c(OC)cc2-3)cc1 31.5%
COc1ccc(Nc2cc3n(c(=O)n2)CCc2cc(OC)c(OC)cc2-3)cc1 10.4%
CCOc1ccc(N2C(=O)/C(=C/c3ccccn3)SC2=S)cc1 9.29%
COc1ccc(N2CCN(C(=O)CCc3ccc(S(=O)(=O)NC(C)C)cc3)CC2)cc1 11.6%
CC(C)CC(=O)Nc1ccnn1C1CCN(C(=O)c2ccc(F)cc2Cl)CC1 0.42%
O=C(NNC(=O)c1ccco1)c1ccc(NS(=O)(=O)c2cccs2)cc1 9.88%
COc1ccc(NC(=O)c2sc(SC)nc2N)cc1 3.33%
COc1ccc(NC(=O)c2sc(SCc3ccccc3)nc2N)cc1 1.41%
CC(=O)Nc1ccc2nc(CN3CCN(CC=C(C)C)C(CCO)C3)ccc2c1 (configuration not stated) 5.4%
COc1ccc(C(=O)NNC(=O)C(=O)NC(C)c2ccccc2)cc1OC (configuration not stated) -0.06%
O=C(O)c1ccc2c(c1)C(c1ccccc1)OC2=O (configuration not stated) 11%
COc1ccccc1CC(=O)Nc1ccc(-c2nnc(-c3ccco3)o2)cc1 5.22%
CCOc1ccc(CCNC(=O)c2cccc(S(=O)(=O)N3CCCC3)c2)cc1OCC 2.19%
COc1ccc2c(c1)oc(=O)c1ccccc12 2.39%
Cc1cc(=O)oc2cc(O)ccc12 17.8%
O=c1cc(O)c2ccc(O)cc2o1 4.04%
COc1ccc2c(c1)c(=O)oc1cc(O)ccc12 10.3%
Clc1ccccc1N1CCN(Cc2c[nH]c3ccccc23)CC1 1.73%
O=C(Cn1nnc(-c2ccccc2)n1)Nc1ccccc1N1CCOCC1 -3.12%
C[N+]1=C(/C=C/Nc2ccccc2Cl)C(C)(C)c2ccccc21 21.8%
COC(=O)c1ccc2c(c1)C(C)(C)C(/C=C/c1ccccc1O)=[N+]2C 21.7%
O=C(NCc1ccco1)c1sc(=S)n2c1[nH]c(=O)c1ccccc12 23.2%
O=C(NC1CCCCC1)c1sc(=S)n2c1[nH]c(=O)c1ccccc12 6.27%
Cc1ccc(N(C(=O)c2csnn2)C(C(=O)NC2CCCCC2)c2ccccn2)cc1C (configuration not stated) 4.41%
CCCCCCCCCC[n+]1cccc2c3ccccc3ccc21 23.8%
CCCCC[n+]1cccc2c3ccccc3ccc21 5.51%
[O-][n+]1c2ccccc2cc2ccccc21 3.6%
Cc1ccc2ccccc2[n+]1CCCS(=O)(=O)[O-] 5.88%
CN(C)C(=O)c1ccc(-c2nnc(NCc3ccccc3)c3ccccc23)cc1 17.7%
CCOC(=O)c1c(S(=O)(=O)NCC(=O)Nc2ccc(F)cc2)c(C)n(C)c1C 2.6%
CCOc1ccccc1NC(=O)Cn1c(=O)c(OCC)nc2cnccc21 13.5%
COc1ccc(C2CC(=O)N3CN(c4ccccc4F)CSC3=C2C#N)cc1OC (configuration not stated) 51.3%
COc1ccc2ccccc2c1C1CC(=O)N2CN(C)CSC2=C1C#N (configuration not stated) 28.9%
CN1CSC2=C(C#N)C(c3cccc(OCc4ccccc4)c3)CC(=O)N2C1 (configuration not stated) 43.1%
COc1ccc(Br)cc1C1CC(=O)N2CN(Cc3ccccc3)CSC2=C1C#N (configuration not stated) 35% and 18.8%
Cc1cccc(C(=O)N2CC3(C)CC2CC(C)(C)C3)c1 (configuration not stated) 3.07%
O=C(c1cccc([N+](=O)[O-])c1)c1ccc2c(c1)OCCOCCOCCOCCO2 7.91%
Cc1cccc(N2CCN(C(=O)CCCn3c(=O)c4cccn4c4cccnc43)CC2)c1C 9.66%
CCN1CCN(C(=O)C2=CC(c3ccc(C)cc3)=NS(=O)(=O)N2C)CC1 16.5%
CCN1C(=O)N[C@@H](CCc2ccccc2)[C@@H](C(=O)OC)[C@H]1C 23.2%
COc1cccc(NC(=O)CSCC(=O)Nc2ccccc2)c1 13.8%
O=C(CN1CCCCC1)Nc1ccc(N2CCCCCC2)cc1 31.6%
CC(=O)Nc1ccc(N2CCCC2)cc1 0.723%
CCC(=O)Nc1ccc(N2CCCCC2)cc1 34.9%
CC(=O)Nc1ccc(N2CCN(C(C)=O)CC2)cc1 27.6%
CNC(=O)C12CC3CC(CC(Cl)(C3)C1)C2 11.2%
O=C(CC(C(=O)O)c1cccc(Br)c1)c1ccc(Cl)cc1 (configuration not stated) 9.51%
Nc1cccc2cnccc12 3.43%
N#Cc1cccc2cnccc12 7.69%
O=C(CSc1ccc(-c2ccccc2)nn1)c1cccs1 3.38%
Cc1nonc1OCCNCc1c(C(=O)N(C)C)nc2ccc(Cl)cn12 6.84%
O=C1OC(c2ccc(Cl)cc2)=N/C1=C\C=C\c1ccco1 58.1%
Cc1ccc(N/N=C/C=C/c2ccco2)cc1 12.9%
S=c1[nH]nc(-c2ccc(Cl)cc2)n1/N=C/c1ccco1 35.9%
C(=C\c1ccco1)/C=N/n1cnnc1 21.7%
C(/C=C/c1ccco1)=N/N1CCN(c2ccccc2)CC1 7.94%
S=c1[nH]nc(-c2ccncc2)n1/N=C/C=C/c1ccco1 28.8%
Cc1ccccc1-n1nc2c(c1NC(=O)c1ccc3c(c1)OCO3)CS(=O)(=O)C2 5.82%
CC(=O)Nc1ccc(N(C(=O)c2ccccn2)C(C(=O)NC2CCCCC2)c2ccc(F)cc2)cc1 (configuration not stated) 5.17%
Cc1ccc2[nH]c(=O)c(C(c3nnnn3C(C)(C)C)N(Cc3ccco3)CC3CCCO3)cc2c1 (configuration not stated) 9.73%
Cc1occc1C(=O)Nc1sc2c(c1C(N)=O)CCC(C(C)(C)C)C2 (configuration not stated) 16.6%
COc1cc(OC)c(N(C)S(=O)(=O)c2cccc(C(=O)OCc3c(C)noc3C)c2)cc1Cl 5.27%
Cc1ccc(N2C(=O)C3CCC(C)(C2=O)C3(C)C)cc1 (configuration not stated) 1.07%
O=C(Cn1cnc2ccccc2c1=O)Nc1nc2ccccc2s1 4.55%
Cc1nnsc1C(=O)N1CCCC(C(=O)c2ccc(C(F)(F)F)cc2)C1 (configuration not stated) -2.34%
Cc1cccc(OCC(=O)N2CCN(c3nnc(-c4ccccc4)c4ccccc34)CC2)c1 12.7%
CCn1cc(C(=O)NCC(C)C)c(=O)c2cc(F)c(N3CCN(C)CC3)cc21 15.3%
COc1cc(OC)cc(C(=O)NCC2CCCN(C(=O)c3csc(C(C)C)n3)C2)c1 (configuration not stated) 12.6%
Cc1ccc(COc2ccc(S(=O)(=O)N3CCCC3)cc2C(N)=O)cc1 4.61%
O=C(Nc1ccc(F)cc1)Oc1ccc[nH]c1=O 9.86%
COc1ccccc1N1CCN(C(=O)/C=C/c2ccc(C)cc2)CC1 9.93%
CCc1ccc2[nH]c(=O)c(CN(CC3CCCO3)C(=S)NCc3ccco3)cc2c1 (configuration not stated) 10.7%
O=C(CSc1n[nH]c(=O)n1Cc1ccco1)Nc1ccccc1Cl 12.1%
N=c1n(CCO)c2ccccc2n1CCN1CCCCC1 6.21%
COc1ccc(N2C(=O)c3ccccc3NC23CCCCC3)cc1 -1.05%
COc1ccc(N2C(=O)c3ccccc3NC23CCCC3)cc1 5.28%
O=C(/C(=C(\[O-])c1ccccc1)[n+]1ccc2ccccc2c1)c1ccc([N+](=O)[O-])cc1 15%
O=[N+]([O-])c1cccc(S(=O)(=O)c2cccc([N+](=O)[O-])c2)c1 3.63%
CCC(C)N(C(=O)CSc1nnc(-c2ccco2)n1C)C1CCS(=O)(=O)C1 (configuration not stated) 13.2%
CCc1nc2nc(C)c(NS(=O)(=O)c3ccc(C)c(C)c3)c(=O)n2[nH]1 4.17%
O=C(Oc1ccc(-c2nnco2)cc1)C1CCN(C(=O)c2ccc(F)cc2)CC1 5.55%
COC(=O)N/C(C)=C1/NC(=O)c2ccccc2C(c2ccccc2)N1 (configuration not stated) 6.67%
O=C(O)c1ccc2c(=O)n3c(nc2c1)/C(=C/c1ccc(Cl)c(Cl)c1)CC3 24.8%
